The record followed here is PubChem BioAssay AID1259312 (Keith Lab, Institute of Cancer Science, University of …, 2017).

Among all 4,500 compounds or so, about 200 (4.4%) were called active.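 The calls were made as follows: active = cell survival measured by absorbance rises more than 2.5-fold over infected cells without compound; inactive = the rest.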 Only a selection was taken, and actives are over-represented in it overall.

This assay can be described thus: survival after telomere uncapping, modulators, primary screen, cell-based (AID 1259312).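 Also: virus expresses mutant telomerase RNA that uncaps telomeres and kills cells; compound added 2 days after infection so exposure lasts 3 days.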 Conditions: HCT116 + Ad-hTR-mut, MTT, 5 d; at 10 µM, stronger effect = higher value.
As for `N#CC1=C(N)C(C#N)=c2s/c(=C/c3ccc(F)cc3)c(=O)n2C1c1ccc(F)cc1` (stereo unspecified), the fold change is 2.25 (inactive). For the molecule `C#CCn1cc(/C=C2/SC(=NC)N(C)C2=O)c2ccccc21`, the fold change was -1.74 (inactive). The figure for `CC(N)c1nc(-c2cccnc2)no1` (stereo unspecified) is -2.47 (inactive). For `COc1cc(NS(=O)(=O)c2ccc(N)cc2)nc(OC)n1` the value was 3.06 (active); for `O=[N+]([O-])c1ccc(N2CCN(S(=O)(=O)c3ccc4ccccc4c3)CC2)c2ncccc12`, -1.06 (inactive). For `N#CC1(C#N)C(c2ccc(Cl)cc2Cl)C(C(=O)c2ccccc2)N2c3ccccc3C=CC21` (stereo unspecified) the value was 1.29 (inactive). As for `C#CCN1C(=O)S/C(=C\c2ccc(N3CCCC3)cc2)C1=O`, the fold change was -1.24 (inactive). Regarding `CCCNS(=O)(=O)c1cc(Cl)ccc1Cl`, the fold change was -2.13 (inactive).

With `c1ccc2cc(NCSCc3nc4ccccc4c4ccccc34)ccc2c1`, the fold change was -1.54 (inactive). For `O=c1[nH]c(=O)c2cc3c(=O)[nH]c(=O)c3cc12` the value was 2.77 (active); for `N#CC(C(N)=S)=P(c1ccccc1)(c1ccccc1)c1ccccc1`, -1.25 (inactive).

For the molecule `O=[N+]([O-])c1ccccc1-n1ccnc1`, the fold change is -1.71 (inactive). The figure for `Cn1c(COc2ccc(C3CCCCC3)cc2)n[nH]c1=S` is 2.92 (active).

With `N#Cc1c(C(F)(F)F)cc(-c2cccs2)oc1=S`, the fold change is -2.59 (inactive). For `O=c1cc(-c2cccc(O)c2)oc2cc(O)ccc12` the value was -1.53 (inactive); for `CC1=NN(c2ccccc2)C(=O)/C1=C\c1cn(-c2ccccc2)nc1C12CC3CC(CC(C3)C1)C2`, -2.06 (inactive); for `O=c1[nH]c(=O)n([C@@H]2O[C@H](CO)[C@@H](O)[C@H]2O)cc1Br`, -3.23 (inactive). The figure for `C[C@H](CCC(=O)O)[C@H]1CC[C@H]2[C@@H]3[C@H](O)C[C@@H]4C[C@H](O)CC[C@]4(C)[C@H]3C[C@H](O)[C@]12C` is -1.01 (inactive); for `c1ccc(CC2=NCCN2)cc1` it is -1.2 (inactive); for `CCCCCCCCCCCCCCCC(=O)O` it is 1.25 (inactive). The figure for `Cc1[nH][nH]c(=O)c1C(c1ccncc1)C(C#N)C#N` (stereo unspecified) is 3.56 (active); for `N#CC1=C(N)OC2=C(C(=O)CCC2)C1c1ccc2c(c1)OCO2` (stereo unspecified) it is 1.15 (inactive). `O=[N+]([O-])c1ccc(Cl)cc1NCc1ccco1`: the fold change was -1.31 (inactive). The figure for `NCCNC(=O)c1nonc1N` is 1.63 (inactive); for `COc1ccc(C2C3CCC=C3C(C#N)=C(N)C2(C#N)C#N)c(OC)c1` (stereo unspecified) it is 1.26 (inactive). Turning to `CCOC(=O)c1c(NC(=O)CCl)sc2c1CCN(C(=O)OCC)C2`, the fold change was -1.2 (inactive). Take `CN(Cc1cc([N+](=O)[O-])c(O)c2ncccc12)C1CCCCC1`: the fold change was 3 (active).

With `Cc1[nH]nc2c1C1(C(=O)Nc3ccccc31)C(C#N)=C(N)O2` (stereo unspecified), the fold change was 5.1 (active). The figure for `Cc1ccc2c(c1)C(O)(CC(=O)c1ccc3c(c1)OCO3)C(=O)N2` (stereo unspecified) is -1.44 (inactive); for `OCC1OC(OC2OC(CO)C(O)C(O)C2O)C(O)C(O)C1O` (stereo unspecified) it is -1.63 (inactive). The figure for `CCOC(=O)/C(=C\C1=CC=C([N+](=O)[O-])C1)NC(=O)c1cccc(C)c1` is 2 (inactive).
